Bioassay records deposited in PubChem by several laboratories.
This excerpt belongs to a sample that is enriched for hits.
AMPAR-TARP mod: modulators of GluA2-stargazin AMPA receptor complexes, primary screen, cell-based, membrane potential dye. Voltage-dependent calcium channel gamma-2 subunit (Mus musculus) + Glutamate receptor 2 …. HEK293 GluA2+stargazin, membrane potential dye (FDSS), glutamate EC50; hits were called plate by plate, in both directions. calls only at 30 µM. 40,000 compounds, 3.5% hits;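 active = any of four per-well response measures lying three or more SD from its plate-wide compound average, in either direction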
GIRK2 act: activators of NPY4-receptor-primed GIRK2 channels, summary, cell-based, HEK293, thallium flux; G protein-activated inward rectifier potassium channel 2 (Homo sapiens), P48051; HEK293 GIRK2/NPY4 cells, thallium flux fluorescence; activation (% efficacy), % for hits at 37.5 µM; 34,000 tested, under 10 active;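 active = primary screen hit, no activity in plain HEK293 cells, and in GIRK2-only cells above 5% efficacy rising with concentration; inactive = the rest, including fluorescent compounds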;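 note: efficacy is normalized control-subtracted fluorescence 15 s after thallium addition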
Target sequence (P48051 whole entry, looked up): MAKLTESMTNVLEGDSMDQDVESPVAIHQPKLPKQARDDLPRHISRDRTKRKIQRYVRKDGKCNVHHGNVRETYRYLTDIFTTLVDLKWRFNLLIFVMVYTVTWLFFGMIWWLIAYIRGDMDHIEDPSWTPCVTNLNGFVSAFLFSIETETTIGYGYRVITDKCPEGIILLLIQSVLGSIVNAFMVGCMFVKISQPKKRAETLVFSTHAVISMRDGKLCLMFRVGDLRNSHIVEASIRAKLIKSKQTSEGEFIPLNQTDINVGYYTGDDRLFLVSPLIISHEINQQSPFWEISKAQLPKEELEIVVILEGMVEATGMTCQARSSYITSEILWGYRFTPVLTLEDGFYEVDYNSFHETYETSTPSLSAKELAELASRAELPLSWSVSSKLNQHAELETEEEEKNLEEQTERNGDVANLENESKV
* marks the source's active call; other numbers are inactive results; i = inactive; x = not tested or not shown; + = active, no number.

SMILES | AMPAR-TARP mod | GIRK2 act
O=C(NCC1(c2ccc(F)cc2)CC1)c1ccc2c(c1)OCO2 | i | i
CCOc1ccccc1C(=O)NC1CC(=O)N(c2ccccc2)C1 (stereo not drawn) | i | x
O=C(NCC(O)(c1ccccc1)C(F)(F)F)C1c2ccccc2Oc2ccccc21 (stereo not drawn) | + | i
Cc1cc(C)c(C)c(OCC(O)CN2C(C)(C)CC(O)CC2(C)C)c1 (stereo not drawn) | + | i
CCc1ccc(S(=O)(=O)NCCCn2nc(-c3ccccc3)ccc2=O)s1 | i | i
COC(=O)c1ccc2c(=O)n(Cc3ccc(C(=O)NCCCN4CCOCC4)cc3)c(=S)[nH]c2c1 | + | i
Cc1cc2nc(N(Cc3cccnc3)C(=O)Cc3ccc(S(C)(=O)=O)cc3)sc2cc1C | i | x
CCOc1ccc(S(=O)(=O)NCC2CCN(C(=O)Nc3ccc(F)cc3)CC2)cc1C | x | i
Cc1ccc(OCCN2CCN(C(=O)c3cc4cc(Cl)cc(Cl)c4oc3=O)CC2)cc1 | i | x
C=Cc1ccc(CN2C(=O)N(c3ccc(CC)cc3)C3CS(=O)(=O)CC32)cc1 (stereo not drawn) | + | x
O=c1[nH]c2sc3c(c2c(=O)n1-c1ccccc1)CCCC3 | i | i
CC(C(=O)N1CCCC1)c1ccc([N+](=O)[O-])cc1 (stereo not drawn) | i | x
O=C(Nc1cccc(-c2cnc3n2CCC3)c1)c1ccc(Br)o1 | + | i
CC(=O)c1cccc(NC(=O)c2ccc3c(c2)CC(c2ccc(C)cc2)OC3=O)c1 (stereo not drawn) | i | x
N#C/C(=C\c1cccnc1)c1nc2ccccc2s1 | + | x
Cc1cccc(CS(=O)(=O)NCc2cnn3ccccc23)c1 | x | i
CCn1c(=NC(=O)c2ccnn2C)sc2c(OC)ccc(OC)c21 | x | i
Cc1nc(N2CCN(C(=O)Cc3ccc(Cl)cc3)CC2)cc(-n2ccnc2)n1 | i | i
Cc1ccc(S(=O)(=O)c2nc(-c3ccccc3C)oc2N2CCC(C(N)=O)CC2)cc1 | i | i
CN(C)C(=O)CSc1ncnc2sc(-c3ccccc3)cc12 | + | i
O=C(Nc1nnc(-c2ccc(Br)s2)o1)c1ccc(Cl)s1 | + | i
O=C(COc1ccc(Cl)cc1)N1CCN(c2ccc(-c3ccccc3)nn2)CC1 | i | i
COc1ccc(OC)c(NC(=O)Nc2cccc(-c3cn4nc(OC)ccc4n3)c2)c1 | i | i
Cc1ccc(S(=O)(=O)N2CCCc3cc(NC(=O)Oc4ccccc4)ccc32)cc1 | + | x
CN(C(=O)Cn1cnc2c(-c3ccccc3)csc2c1=O)c1ccc(F)cc1 | i | i
SMILES | AMPAR-TARP mod | GIRK2 act
CCCN1C(=O)CCc2cc(NC(=O)c3cc(OCC)c(OCC)c(OCC)c3)ccc21 | i | i
CCCNC(=O)CCCCn1c(=O)c2ccccc2n(CC(=O)Nc2ccc(OC)c(OC)c2)c1=O | i | x
COc1ccccc1-c1csc(/C(C#N)=C2\C=CC=CN2C)n1 | + | i
O=C(Cn1cnc(-c2cccs2)cc1=O)NCC(F)(F)F | + | i
CCCc1c(C(=O)Nc2cccc(C(=O)OC)c2)nnn1-c1ccccc1 | + | i
O=C(Cc1ccccc1Cl)NCCS(=O)(=O)N1CCN(c2ccccn2)CC1 | i | i
NS(=O)(=O)c1ccc(NC(=O)CN2C(=O)c3ccccc3S2(=O)=O)cc1 | + | i
CCCC(=O)N(CCN1CCOCC1)c1nc2cc(OC)ccc2s1 | + | i
O=C(NCC(c1ccc(F)cc1)N1CCOCC1)NC1CCCCC1 (stereo not drawn) | i | x
O=C1/C(=C/c2cccs2)Oc2cc(O)ccc21 | + | x
Cc1cc(C)c(S(=O)(=O)N(C)c2c(C)cccc2C)cc1N(C)S(=O)(=O)c1ccccc1 | i | x
Cc1nnc2ccc(N3CCN(S(=O)(=O)c4ccccc4C(F)(F)F)CC3)nn12 | i | i
CCN(CC)CCNC(=O)C(=O)c1cn(CC(=O)N2CCOCC2)c2ccccc12 | i | x
CCOC(=O)C1C(=O)CC(C)(O)C(C(=O)OCC)C1c1cccs1 (stereo not drawn) | i | i
COc1cc(N2CCN(C(=O)c3cnccn3)CC2)nc(C)n1 | i | i
CC(C)Cc1cnc2c(c1SCC(=O)Nc1ccc(Cl)cc1)c(=O)n(C)c(=O)n2C | i | x
COc1cccc(C(CNC(=O)Nc2ccccc2)N2CCOCC2)c1 (stereo not drawn) | i | i
Cn1nccc1-c1nnc(NC(=O)c2ccc(Br)o2)o1 | + | i
OCc1nc2ccccc2n1Cc1c(F)cccc1Cl | i | x
COc1cc(CSc2c(CC(C)C)cnc3c2c(=O)n(C)c(=O)n3C)cc(OC)c1 | + | x
